Inhibition data for 30 compounds are collected here from ChEMBL document CHEMBL4513146, “CO-ADD screening of Karazin Kharkiv National University (Ukraine) compounds”.

Measured potencies and affinities stand elsewhere.

For assay [1], the system named is Klebsiella pneumoniae. Conditions: Concentration 32 ug.mL-1;; ASSAY_TEST Inhibition of Bacterial Growth; detection method Absorption (OD600); MEDIA CAMHB; plate type 384well; NBS; CORNING #3640; time 18 hr.
The subject of assay [2] is Candida albicans. Conditions: Concentration 32 ug.mL-1; ASSAY_TEST Inhibition of Fungal Growth; detection method Absorption (OD530).
Assay [3] concerns Cryptococcus neoformans. Conditions: Concentration 32 ug.mL-1; ASSAY_TEST Inhibition of Fungal Growth; detection method Resazurin; Absorption (OD600-OD570); plate type 384well; NBS; CORNING #3640. On the technique in general: Alamar Blue is a resazurin reagent that responds to reducing activity.

As to `O=C(CCc1nnc2c3cc(-c4ccc(F)cc4)nn3ccn12)NCc1ccccc1Cl`, the Inhibition in assay [1] is on record as 1.44%; in assay [2], 9.78%; in assay [3], -27.21%.
Turning to `CCC(C)NC(=O)Cn1nc2n(Cc3cccs3)c(=O)c3sccc3n2c1=O` (stereo not given), the Inhibition in assay [1] is 6.55%; in assay [2], 0.06%; in assay [3], -19.39%.
The like results for `CC(C)CCn1c(=O)c2sccc2n2c(=O)n(CC(N)=O)nc12` were, in that order, 10.09%, -1.13% and -22.72%.
The like results for `Cc1ccc(CNC(=O)Cn2nc3c(Sc4ccc(C)cc4C)nccn3c2=O)cc1` were, in that order, 3.93%, 2.64% and -16.78%.
For the compound `O=C(CSc1nnc2c(=O)n(-c3ccccc3)ccn12)c1c[nH]c2ccccc12`, the Inhibition in assay [1] was 19.5%; in assay [2], 3.09%; in assay [3], -9.19%.
On to `CCOC(=O)c1ccccc1NC(=O)Cn1nc2c3sc(N4CCCC4)nc3ncn2c1=O`, for which the Inhibition is reported as 9.28% in assay [1], 9.32% in assay [2] and -6% in assay [3].
The like results for `CCN(C(=O)Cn1nc2cc(C)nc(Nc3ccc(C)c(F)c3)n2c1=O)c1ccccc1` were, in that order, 13.32%, 0.56% and -6.91%.
`Cc1cccc(CN(c2ccc(C(C)C)cc2)S(=O)(=O)c2cccn3c(C)nnc23)c1`: the Inhibition in assay [1] is on record as 9.59%; in assay [2] it was 3.05%; in assay [3] it was -9.59%.
For `CC1CC(C)CN(c2nccn3c(=O)n(CC(=O)NCc4ccccc4Cl)nc23)C1` (stereo not given) the same measures were 9.46%, -0.66% and -5.61%.
For `O=C(Cn1nc2c3cc(-c4ccc(Cl)cc4)nn3ccn2c1=O)NCc1ccccc1` the same measures were 15.63%, 3.19% and -21.92%.
For `O=C(CSc1nc2ccccc2n2cnnc12)Nc1ccc2c(c1)OCCO2` the same measures were 4.35%, 2.01% and -3.4%.
In the case of `Cc1cc2nn(CC(=O)Nc3cc(F)ccc3C)c(=O)n2c(Nc2ccc(F)c(C)c2)n1`, the Inhibition is 15.58% in assay [1], 4.23% in assay [2] and -9.62% in assay [3].
Turning to `COc1ccc(-c2cc3c4nnc(SCC(=O)Nc5ccccc5F)n4ccn3n2)cc1`, the Inhibition was 6.81% in assay [1], -0.08% in assay [2] and -26.1% in assay [3].
For `CC(C)Sc1ccc2nn(CC(=O)Nc3ccc(F)cc3Cl)c(=O)n2n1` the same measures were 6.92%, 3.44% and -6.24%.
The like results for `O=C(CSc1nc2ccccc2n2cnnc12)Nc1cc(C(F)(F)F)ccc1Cl` were, in that order, 4.72%, 15.89% and -19.78%.
The like results for `CCc1ccccc1Sc1nccn2c(=O)n(CC(=O)Nc3ccc(OC)cc3)nc12` were, in that order, 0.32%, 4.23% and -13.58%.
For `COc1ccc(-c2cc3c4nn(CC(=O)Nc5ccc(C)cc5)c(=O)n4ccn3n2)cc1`, the Inhibition in assay [1] is given as 7.98%; in assay [2] it was 8.11%; in assay [3], -26.93%.
Turning to `Cc1ccc(Oc2nccn3c(=O)n(CC(=O)Nc4ccccc4C(F)(F)F)nc23)cc1`, the Inhibition in assay [1] was 6.49%; in assay [2], 0.6%; in assay [3], -7.72%.
As to `Cc1ccc(N(CC(=O)OC(C)(C)C)S(=O)(=O)c2ccc3nnc(C)n3c2)cc1`, the Inhibition is given as 4.9% in assay [1], 1.78% in assay [2] and -16.68% in assay [3].
For `O=C(Cn1nc2c(=O)n(-c3ccc(Br)cc3)ccn2c1=O)Nc1ccc(F)cc1F`, the Inhibition is on record as 7.12% in assay [1], 0.41% in assay [2] and -12.15% in assay [3].
For `COCCCNC(=O)CSc1nnc2c(=O)n(Cc3ccccc3)ccn12` the same measures were 17%, 2.41% and -23.49%.
The like results for `COc1ccc(-c2cc3c4nnc(SCC(=O)NCc5ccccc5)n4ccn3n2)cc1` were, in that order, -10.83%, 19.83% and -19.87%.
For the compound `O=C(Cn1nc2c3cc(-c4ccc(Cl)cc4)nn3ccn2c1=O)N1CCN(c2ccccc2)CC1`, the Inhibition is 10.64% in assay [1], 0.94% in assay [2] and -23.41% in assay [3].
The like results for `CC1CCN(C(=O)Cn2nc3n(Cc4cccs4)c(=O)c4sccc4n3c2=O)CC1` were, in that order, 0.67%, 6.15% and -10.95%.
As for `CCOc1ccc(NC(=O)Cn2nc3c4c5c(sc4ncn3c2=O)CCCC5)cc1`, the Inhibition in assay [1] was 5.11%; in assay [2] it was 2.52%; in assay [3], -9.01%.
The like results for `COc1ccccc1-n1ccn2c(SCc3ccccc3C)nnc2c1=O` were, in that order, 12.73%, 3.95% and -12.54%.
The like results for `Cc1ccc(NC(=O)Cn2nc3ccc(-c4ccc(Cl)cc4)nn3c2=O)cc1F` were, in that order, 2.59%, -1.16% and -2.55%.
The like results for `Cc1ccc(-c2cc3c4nn(CC(=O)Nc5ccc(Cl)cc5)c(=O)n4ccn3n2)cc1C` were, in that order, -7.29%, 11.19% and -17.93%.
As to `Cc1ccc(-c2cc3c4nn(CC(=O)NC5CCCC5)c(=O)n4ccn3n2)cc1C`, the Inhibition in assay [1] is listed as 3.15%; in assay [2], 6.8%; in assay [3] it was -13.73%.
For `Cc1nnc2c(SCC(=O)Nc3ccc(Br)cc3F)nc3ccccc3n12`, the values for the Inhibition in assay [1], in assay [2] and in assay [3] were 10.56%, 0.1% and -6.82%, respectively.

For orientation: Inhibition means the change of the read-out against control, counted positive when it falls.
